We go through eight compounds from PubChem BioAssay (EPA / NIEHS).

Results filed as inconclusive are left out. The source made the active and inactive calls. Rule for the calls, unless noted: active = hit-call score of the fitted dose curve at least 0.9, where 1 is the maximum; inconclusive = response in the unintended direction; inactive = score below 0.9.

The nature of experiment [1]: Tanguay_ZF_120hpf_SOMI_legacy: (Legacy) Oregon State University Tanguay Lab 120 Hour Post-fertilization zebrafish Assay for Somite Malformation (AID 2283647). The method in brief:
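Read-out: presence or absence of somite malformation in 120 hpf larvae, gain-of-signal relative to DMSO baseline. Embryos lacked chorion (pronase, 4 hpf) and were exposed statically from 6 hpf at 28C; dead larvae not scored.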

Experiment [2] is described as follows: Tanguay_ZF_120hpf_PFIN_legacy: (Legacy) Oregon State University Tanguay Lab 120 Hour Post-fertilization zebrafish Assay for Pectoral Fin Malformation (AID 2283648).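 Note: each larva judged yes or no for fin defect by brightfield with dead larvae skipped.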 The method in brief:
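5D WT zebrafish; pronase dechorionation 4 hpf; 1 embryo/well at 6 hpf; static exposure to 120 hpf, 28C, sealed, foil-covered; final DMSO 0.64% v/v; 5 uM trimethyltin chloride positive control; fin defect scored yes/no.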

The nature of experiment [3]: Tanguay_ZF_120hpf_CFIN_legacy: (Legacy) Oregon State University Tanguay Lab 120 Hour Post-fertilization zebrafish Assay for Caudal Fin Malformation (AID 2283649). The method, boiled down: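 Binary presence or absence of caudal fin malformation at 120 hpf, read by brightfield microscopy, with DMSO as baseline. Larvae came from 5D wild-type embryos exposed statically from 6 hpf at 28C after pronase dechorionation.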

A short description of experiment [4]: Tanguay_ZF_120hpf_CIRC_legacy: (Legacy) Oregon State University Tanguay Lab 120 Hour Post-fertilization zebrafish Assay for Circulatory Malformation (AID 2283651). The method in brief: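 Using wild-type Tropical 5D zebrafish, we exposed dechorionated embryos from 6 to 120 hpf in embryo medium with 0.64% DMSO. Circulatory defects were scored as present or absent; 5uM trimethyltin chloride served as positive control.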

Experiment [5] in a line: Tanguay_ZF_120hpf_SWIM_legacy: (Legacy) Oregon State University Tanguay Lab 120 Hour Post-fertilization zebrafish Assay for Swim Bladder Malformation (AID 2283654).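 Note: swim bladder malformation in each larva scored yes or no under brightfield.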 The method in brief:
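Embryos lacking chorions were exposed individually and statically to test chemical from 6 to 120 hpf at 28C, with 0.64% DMSO as vehicle. At 120 hpf, swim bladder malformation was recorded as present or absent by brightfield microscopy.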

Experiment [6] in a line: Tanguay_ZF_120hpf_TRUN_legacy: (Legacy) Oregon State University Tanguay Lab 120 Hour Post-fertilization zebrafish Assay for Truncated Body (AID 2283655). The method, boiled down:
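Truncated body is recorded as a binary endpoint at 120 hpf by brightfield imaging of wild-type 5D larvae. Exposure runs statically from 6 hpf at 28C with 0.64% DMSO; embryos dying earlier are not scored.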

Experiment [7] can be described thus: Tanguay_ZF_120hpf_NC_legacy: (Legacy) Oregon State University Tanguay Lab 120 Hour Post-fertilization zebrafish Assay for Notochord and Tail Malformation (AID 2283656). The method in brief:
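Dechorionated 5D zebrafish, 1/well from 6 hpf; static exposure to 120 hpf, 28C, sealed, dark; final DMSO 0.64% v/v. NC scored binary (present/absent); dead embryos not scored. Fit vs DMSO baseline, gain direction.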

Experiment [8] in a line: Tanguay_ZF_120hpf_TR_legacy: (Legacy) Oregon State University Tanguay Lab 120 Hour Post-fertilization zebrafish Assay for Touch Response (AID 2283667). The method, boiled down:
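5D WT embryos; static exposure to 120 hpf, 28C, sealed/dark; DMSO 0.64% v/v final. TR scored present/absent; dead embryos excluded. Pos ctrl 5uM trimethyltin chloride.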

A short description of experiment [9]: STM_H9_OrnithineISnorm_perc: Stemina devTOX quickPredict H9 human embryonic stem cell (hESC)-based Assay for Ornithine (ORN) Metabolite Biomarker, Normalized (AID 2283712; active = hit-call score of the fitted dose curve at least 0.9, where 1 is the maximum; inactive = score below 0.9;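 note: ornithine released into spent medium during last day measured by mass spectrometry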). The method in brief:
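Cells: undifferentiated H9 hESC. Dosing: 72 h, media replaced every 24 h. Sample: final 24-h conditioned media, 40% acetonitrile. Read: UPLC-HRMS ornithine area vs 13C standard, % DMSO control.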

Experiment [10] can be described thus: STM_H9_CystineISnorm_perc: Stemina devTOX quickPredict H9 human embryonic stem cell (hESC)-based Assay for Cystine (CYSS) Metabolite Biomarker, Normalized (AID 2283713; active = hit-call score of the fitted dose curve at least 0.9, where 1 is the maximum; inactive = score below 0.9). The method, boiled down:
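Secreted cystine was measured by UPLC-HRMS in H9 hESC medium after 72h compound exposure with 24-hourly replenishment. Values are standard-normalized areas relative to 0.1% DMSO.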

Experiment [11] is described as follows: STM_H9_OrnCyssISnorm_ratio: Stemina devTOX quickPredict H9 human embryonic stem cell (hESC)-based Assay for Ornithine (ORN):Cystine (CYSS) Ratio (AID 2283714). The method, boiled down:
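Steps: H9 hESCs in pluripotent state dosed 72h, medium plus compound renewed every 24h; conditioned medium from the final 24h deproteinized in 40% acetonitrile; ORN and CYSS quantified by UPLC-HRMS with C13 spike-ins; ratio relative to vehicle.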

Experiment [12] can be described thus: Tanguay_ZF_120hpf_PIG_legacy: (Legacy) Oregon State University Tanguay Lab 120 Hour Post-fertilization zebrafish Assay for Pigmentation Malformation (AID 2283650). The method in brief:
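Pronase dechorionation at 4 hpf; embryos plated at 6 hpf, one per well; static exposure, sealed and foil-covered, 28C, to 120 hpf; pigmentation read by brightfield, binary; DMSO 0.64% baseline, 5uM trimethyltin chloride positive control.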

Read-out in experiment [13]: kallikrein-3 (KLK3), KLK3 (gene 354)
Briefly: LTEA_HepaRG_KLK3: Life Technologies and Expression Analysis (LTEA) Assay for kallikrein-3 (KLK3) using HepaRG (AID 2283652; active = hit-call score of the fitted dose curve at least 0.9, where 1 is the maximum; inactive = score below 0.9). The settings on record: mRNA level, 48 h; actives raise or lower the signal. The method in brief: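 Differentiated human HepaRG cells in serum-free induction medium exposed 48 h in duplicate, eight-point half-log series from 100 uM in 0.5% DMSO. KLK3 mRNA by qRT-PCR, normalised to ACTB, GAPDH, POLR2A; bidirectional fit versus DMSO.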

Read-out in experiment [14]: solute carrier (SLC22A6), SLC22A6 (gene 9356)
The experiment in a line: LTEA_HepaRG_SLC22A6: Life Technologies and Expression Analysis (LTEA) Assay for solute carrier (SLC22A6) using HepaRG (AID 2283653; active = hit-call score of the fitted dose curve at least 0.9, where 1 is the maximum; inactive = score below 0.9). Particulars: mRNA level, 48 h; actives raise or lower the signal. The method, boiled down: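 Read-out is SLC22A6 transcript level by qRT-PCR, normalised to three housekeeping genes and fitted for gain or loss relative to 0.5% DMSO vehicle. Human HepaRG cells received chemicals at up to 100 uM for 48 h.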

Read-out in experiment [15]: solute carrier (SLC10A1), SLC10A1 (gene 6554)
Briefly: LTEA_HepaRG_SLC10A1: Life Technologies and Expression Analysis (LTEA) Assay for solute carrier (SLC10A1) using HepaRG (AID 2283657; active = hit-call score of the fitted dose curve at least 0.9, where 1 is the maximum; inactive = score below 0.9). Particulars: mRNA level, 48 h; actives raise or lower the signal. The method in brief: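 Transcript levels were measured by qRT-PCR after human HepaRG cells received test chemical for 48 hours, up to 100 uM in half-log dilutions. Values come from bidirectional concentration-response fitting relative to 0.5% DMSO vehicle.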

Read-out in experiment [16]: matrix metalloproteinase-1 (MMP1), MMP1 (gene 4312)
The experiment in a line: LTEA_HepaRG_MMP1: Life Technologies and Expression Analysis (LTEA) Assay for matrix metalloproteinase-1 (MMP1) using HepaRG (AID 2283658; active = hit-call score of the fitted dose curve at least 0.9, where 1 is the maximum; inactive = score below 0.9). The settings on record: mRNA level, 48 h; actives raise or lower the signal. The method in brief: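 HepaRG, ~100,000 cells/well, 48 h pre-culture; serum-free induction medium; test chemical 8 conc (max 100 uM, half-log), duplicate, 48 h; 0.5% DMSO; qRT-PCR MMP1, housekeeping-normalized; gain/loss fit vs DMSO.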

Read-out in experiment [17]: Cytochrome P450 (CYP24A1_1), CYP24A1 (gene 1591)
Briefly: LTEA_HepaRG_CYP24A1_1: Life Technologies and Expression Analysis (LTEA) Assay for Cytochrome P450 (CYP24A1_1) using HepaRG (AID 2283671; active = hit-call score of the fitted dose curve at least 0.9, where 1 is the maximum; inactive = score below 0.9). The settings on record: mRNA level, 48 h; actives raise or lower the signal. The method, boiled down: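 In this test, gene induction or suppression of CYP24A1 in human HepaRG liver cells is measured by qRT-PCR after 48 h chemical treatment (eight concentrations, maximum 100 uM). Values are fitted bidirectionally relative to DMSO.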

The test system of experiment [18] is Thyroperoxidase (TPO), gene 54314. The experiment in a line: CCTE_Simmons_AUR_rTPO: CCTE's Amplex UltraRed Assay for Thyroperoxidase (TPO) Inhibition, Simmons Lab (AID 2283662).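 Note: potency for loss of signal meaning inhibition of peroxidase activity.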 The method, boiled down: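 Rat thyroid microsomes (5 ug protein) were incubated with test compound (8 concentrations, 5 nM–87.5 uM final, 0.5% DMSO), 25 uM Amplex UltraRed and 300 uM H2O2 in 200 mM phosphate buffer for 30 min at 37C in the dark; fluorescence read at 544/590 nm.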

The nature of experiment [19]: CCTE_Simmons_CellTiterGLO_HEK293T: Viability Assessment in CCTE's Assays for Thyroperoxidase (TPO) Inhibition, Simmons Lab (AID 2283665). The method, boiled down: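 Cytotoxicity counter-screen: human HEK293T cells in low-serum (1% FBS) medium receive test chemical, 5 nM to 87.5 uM final, for 24 h; ATP is quantified by luciferase luminescence.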
Background: Cellular ATP, detected with luciferase, serves as a proxy for viable cell number.

`CCCCOC(=O)c1ccc(O)cc1`: the half-maximal activity concentration (AC50) (usually the midpoint of the concentration-response curve, whichever way the signal moves) in experiment [1] was 63.7 µM (active); in experiment [2], 46.5 µM (active); in [3], 50.2 µM (active); in experiment [4], 40.3 µM (active); in experiment [5], 46 µM (active); in experiment [6], 21 µM (active). Also, the figures for the concentration at half-maximal activity (AC50) in [8] and in [9] were 49.3 µM (active) and 42.3 µM (active), respectively. For the same compound, the outcome in experiment [7], in experiment [10] and in experiment [11] was inactive.
Turning to `CCCCCCCCCCCC[N+](C)(C)C`, the result in experiment [1], in experiment [2], in [3], in experiment [12], in experiment [4] and in experiment [5] was inactive. For the same compound, the result in experiment [6], in experiment [7] and in experiment [8] was inactive. For the same compound, the AC50 in [9] is 7.79 µM (active); in experiment [10] it was 1.6 µM (active); in experiment [11], 4.73 µM (active).
As to `O=C1c2ccccc2C(=O)N1CCc1noc(-c2ccc(CN3CCCCCC3)s2)n1`, the result in experiment [1], in experiment [2], in experiment [3], in experiment [12], in [4] and in [13] was inactive. In addition, the outcome in experiment [14], in experiment [5], in experiment [6], in experiment [7], in experiment [16] and in [8] was inactive. Besides, the outcome in experiment [17] was inactive. Also, the AC50 in experiment [15] was 11.1 µM (active).
Turning to `COCC(C)OCC(C)OCC(C)O` (stereo not drawn), the call in experiment [1], in experiment [2], in [3], in experiment [12], in experiment [4] and in experiment [5] was inactive. The compound was classed as inactive in experiment [6], in [7] and in experiment [8].
As for `C[C@]12CC[C@@H]3c4ccc(O)cc4CC[C@H]3[C@@H]1CC[C@H]2O`, the compound was classed as inactive in experiment [1], in experiment [2], in experiment [3], in experiment [4], in experiment [14] and in experiment [5]. Besides, the compound was called inactive in experiment [6], in [7], in experiment [16], in experiment [19], in experiment [8] and in experiment [17]. In addition, the half-maximal activity concentration (AC50) is 72.6 µM (active) in [15] and 4.06 µM (active) in [18].
Take `O=c1c(-c2ccc(O)cc2)coc2cc(O)cc(O)c12`: the compound was called inactive in experiment [1], in [2], in [3], in [12], in experiment [4] and in experiment [5]. In addition, the call in experiment [6], in experiment [7] and in experiment [8] was inactive. Further, the AC50 is 3.6 µM (active) in [18], 48.8 µM (active) in [9], 71.6 µM (active) in experiment [10] and 73.7 µM (active) in [11].
On to `NC(=O)c1nc(-c2cccc(-c3cc(F)ccc3OCC(F)(F)C(F)(F)F)c2)n[nH]1`, for which the AC50 in experiment [1] was 25.8 µM (active); in experiment [2] it was 24.8 µM (active); in [12], 26.7 µM (active); in experiment [4], 27.3 µM (active); in experiment [5], 26.4 µM (active); in experiment [6], 27 µM (active). In addition, the figures for the half-maximal activity concentration (AC50) in experiment [8], in experiment [10] and in experiment [11] were 26.6 µM (active), 3.59 µM (active) and 3.99 µM (active), respectively. Moreover, the compound was called inactive in [3], in experiment [7] and in [9].
For `O=CCCCC=O`, the result in experiment [1], in experiment [2], in experiment [3], in experiment [12], in [5] and in experiment [6] was inactive. The compound was called inactive in experiment [7] and in experiment [8].
